Laboratory results published in PMC5540273 (PLoS ONE, 2017).

What follows are molecules tested on CDK7. Settings: concentration: 1 μM, replicates: in singlicate; n = 1.
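Also: KINOMEscan kinase panel screen.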

Row | Compound | %Inh [%]
1 | Cc1ccc(-c2cc(-c3c[nH]nc3-c3ccccn3)ccn2)cc1 [GW684088] | 9
2 | Cl.Oc1ccc(-c2nc(-c3ccccc3)[nH]c2-c2ccncc2)cc1 [SB-428218] | 0
3 | COc1ccc(C2=C(Nc3cccc(C(=O)O)c3)C(=O)NC2=O)cc1 [SB-390765] | 3
4 | COc1ccc2nc(-c3cccc(C)n3)nc(Nc3ccncc3)c2c1 [GSK204919] | 0
5 | CC1=C(C(=O)Nc2cc3cn[nH]c3cc2F)C(c2ccc(C(F)(F)F)cc2)CC(=O)N1 (stereo not shown) [GSK429286] | 0
6 | Cn1ccc2ncnc(Oc3cccc(C(=O)Nc4ccccc4)c3)c21 | 4
7 | Cl.NC(=O)c1cccc(Nc2nccc(Nc3ccc(Oc4cccc(Cl)c4)c(Cl)c3)n2)c1 [GW659008] | 0
8 | COc1ccc(Nc2nccc(-c3cccc(NC(=O)c4cc5cc(F)ccc5[nH]4)c3)n2)cc1 [GSK1229782] | 4
9 | O=C(Nc1n[nH]c2nc(-c3nccs3)c(Br)cc12)C1CCCC1 [SB-742609] | 73
10 | CCn1c(-c2ccccn2)nc2cnccc21 [SB-736398] | 0
11 | Cn1ccc2ncnc(Oc3ccc(Nc4nc5ccccc5[nH]4)cc3)c21 | 0
12 | CS(=O)(=O)c1ccc(-c2nc3n(c2-c2ccncc2)CCC3)cc1 [SKF-105942] | 0
13 | Nc1nc(-c2nccs2)c(-c2ccnc3ccccc23)s1 [GW693542] | 0
14 | COc1cccc(NC(=O)NC2CCN(c3ccnc(Nc4ccc(F)cc4)n3)C2)c1 (stereo not shown) [GSK1379721] | 0
15 | Cn1ccc2ncnc(Oc3ccc(NC(=O)Nc4ccccc4)cc3)c21 | 13
16 | Cc1csc(-c2nc(Nc3ccncc3)c3ccccc3n2)n1 [GW869640] | 31
17 | O=c1cc(N2CCOCC2)nc2n(Cc3cccc(Cl)c3Cl)ccn12 [GSK2286295] | 0
18 | COc1cc2ncnc(Nc3ccc4nc(-c5ccccc5)[nH]c4c3)c2cc1OC.Cl [GW282450] | 0

Row | Compound | %Inh [%]
19 | CCCc1ccc(S(=O)(=O)NC2CCN(c3ccnc(Nc4ccc(F)cc4)n3)C2)cc1 (stereo not shown) [GSK1379715] | 0
20 | COc1cc2nccc(Nc3ccc(NC(=O)c4ccc(C)cc4)c(O)c3)c2cc1OC.Cl [GW440132] | 75
21 | CCn1c(-c2cccnc2O)nc2cnccc21 [SB-736715] | 0
22 | O=C(Nc1n[nH]c2cc(-c3cccc(F)c3F)ccc12)C1CC1 [SB-733894] | 17
23 | Cc1c(O)cccc1Nc1ccnc2ccc(C(F)(F)F)cc12.Cl [GW466413] | 0
24 | COc1ccccc1-c1ccc2c(NC(=O)C3CC3)n[nH]c2n1 [SB-711239] | 0
25 | COC(=O)c1c(-c2ccccc2)c2cc(C(=O)O)ccc2c(=O)n1Cc1ccccc1 | 0
26 | Cc1ccc(NC(=O)Nc2cc(C(C)(C)C)nn2-c2ccccc2)cc1 [GSK1014915] | 0
27 | Cc1cc(NCC(c2ccccc2)c2ccccc2)nc(NCc2ccc(C(F)(F)F)cc2)n1 [GW497681] | 0
28 | Cc1cccc(-c2nc(-c3ccc(S(C)(=O)=O)cc3)sc2-c2ccnc(NCCc3ccccc3)c2)c1 | 2
29 | O=C(Nc1ccccc1)Nc1cccc(Oc2ccc3nccn3n2)c1 | 0
30 | COc1cccc(-c2cc(-c3c[nH]nc3-c3ccccn3)ccn2)c1 [GW680338] | 0
31 | CN(C)CCN(C)C(=O)c1cc(-c2ccncc2)c(-c2ccc(Cl)c(O)c2)o1.Cl.Cl [SB-710397] | 0
32 | COc1cc(Nc2nccc(N3CCC(NC(=O)Nc4cc(C)ccc4C)C3)n2)cc(OC)c1OC (stereo not shown) [GSK1379762] | 0
33 | Fc1cc(Cl)ccc1Nc1ccnc2cc(-c3ccc(CN4CCCCC4)o3)ccc12 [GW560116] | 0
34 | Cc1cccc(-c2nc(Nc3cccc(C(N)=O)c3)c3ccccc3n2)n1 [GW876019] | 8
35 | Clc1cc(Cl)cc(Nc2ccnc(Nc3cc(Cl)cc(Cl)c3)n2)c1 [GSK175726] | 5

What follows are molecules tested on CDK8. Settings: concentration: 1 μM, replicates: in singlicate; n = 1.

Row | Compound | %Inh [%]
36 | Cc1ccc(-c2cc(-c3c[nH]nc3-c3ccccn3)ccn2)cc1 [GW684088] | 52
37 | Cl.Oc1ccc(-c2nc(-c3ccccc3)[nH]c2-c2ccncc2)cc1 [SB-428218] | 0
38 | COc1ccc(C2=C(Nc3cccc(C(=O)O)c3)C(=O)NC2=O)cc1 [SB-390765] | 0
39 | COc1ccc2nc(-c3cccc(C)n3)nc(Nc3ccncc3)c2c1 [GSK204919] | 7
40 | CC1=C(C(=O)Nc2cc3cn[nH]c3cc2F)C(c2ccc(C(F)(F)F)cc2)CC(=O)N1 (stereo not shown) [GSK429286] | 18
41 | Cn1ccc2ncnc(Oc3cccc(C(=O)Nc4ccccc4)c3)c21 | 22
42 | Cl.NC(=O)c1cccc(Nc2nccc(Nc3ccc(Oc4cccc(Cl)c4)c(Cl)c3)n2)c1 [GW659008] | 28
43 | COc1ccc(Nc2nccc(-c3cccc(NC(=O)c4cc5cc(F)ccc5[nH]4)c3)n2)cc1 [GSK1229782] | 56
44 | O=C(Nc1n[nH]c2nc(-c3nccs3)c(Br)cc12)C1CCCC1 [SB-742609] | 0
45 | CCn1c(-c2ccccn2)nc2cnccc21 [SB-736398] | 39
46 | Cn1ccc2ncnc(Oc3ccc(Nc4nc5ccccc5[nH]4)cc3)c21 | 6
47 | CS(=O)(=O)c1ccc(-c2nc3n(c2-c2ccncc2)CCC3)cc1 [SKF-105942] | 0
48 | Nc1nc(-c2nccs2)c(-c2ccnc3ccccc23)s1 [GW693542] | 14
49 | COc1cccc(NC(=O)NC2CCN(c3ccnc(Nc4ccc(F)cc4)n3)C2)c1 (stereo not shown) [GSK1379721] | 61
50 | Cn1ccc2ncnc(Oc3ccc(NC(=O)Nc4ccccc4)cc3)c21 | 12
51 | Cc1csc(-c2nc(Nc3ccncc3)c3ccccc3n2)n1 [GW869640] | 0
52 | O=c1cc(N2CCOCC2)nc2n(Cc3cccc(Cl)c3Cl)ccn12 [GSK2286295] | 0
53 | COc1cc2ncnc(Nc3ccc4nc(-c5ccccc5)[nH]c4c3)c2cc1OC.Cl [GW282450] | 0

Row | Compound | %Inh [%]
54 | CCCc1ccc(S(=O)(=O)NC2CCN(c3ccnc(Nc4ccc(F)cc4)n3)C2)cc1 (stereo not shown) [GSK1379715] | 0
55 | COc1cc2nccc(Nc3ccc(NC(=O)c4ccc(C)cc4)c(O)c3)c2cc1OC.Cl [GW440132] | 33
56 | CCn1c(-c2cccnc2O)nc2cnccc21 [SB-736715] | 33
57 | O=C(Nc1n[nH]c2cc(-c3cccc(F)c3F)ccc12)C1CC1 [SB-733894] | 89
58 | Cc1c(O)cccc1Nc1ccnc2ccc(C(F)(F)F)cc12.Cl [GW466413] | 18
59 | COc1ccccc1-c1ccc2c(NC(=O)C3CC3)n[nH]c2n1 [SB-711239] | 44
60 | COC(=O)c1c(-c2ccccc2)c2cc(C(=O)O)ccc2c(=O)n1Cc1ccccc1 | 13
61 | Cc1ccc(NC(=O)Nc2cc(C(C)(C)C)nn2-c2ccccc2)cc1 [GSK1014915] | 58
62 | Cc1cc(NCC(c2ccccc2)c2ccccc2)nc(NCc2ccc(C(F)(F)F)cc2)n1 [GW497681] | 28
63 | Cc1cccc(-c2nc(-c3ccc(S(C)(=O)=O)cc3)sc2-c2ccnc(NCCc3ccccc3)c2)c1 | 15
64 | O=C(Nc1ccccc1)Nc1cccc(Oc2ccc3nccn3n2)c1 | 76
65 | COc1cccc(-c2cc(-c3c[nH]nc3-c3ccccn3)ccn2)c1 [GW680338] | 44
66 | CN(C)CCN(C)C(=O)c1cc(-c2ccncc2)c(-c2ccc(Cl)c(O)c2)o1.Cl.Cl [SB-710397] | 37
67 | COc1cc(Nc2nccc(N3CCC(NC(=O)Nc4cc(C)ccc4C)C3)n2)cc(OC)c1OC (stereo not shown) [GSK1379762] | 20
68 | Fc1cc(Cl)ccc1Nc1ccnc2cc(-c3ccc(CN4CCCCC4)o3)ccc12 [GW560116] | 28
69 | Cc1cccc(-c2nc(Nc3cccc(C(N)=O)c3)c3ccccc3n2)n1 [GW876019] | 36
70 | Clc1cc(Cl)cc(Nc2ccnc(Nc3cc(Cl)cc(Cl)c3)n2)c1 [GSK175726] | 0
